# Several values for one entry are separate records, joined by “and”; a condition that tells them apart may be missing. Equal values may be shown once. A structure can be active in one record and inactive in another. Activity calls are given as the source filed them.
# Experiment: small-molecule binders of probe aLefty1, primary screen, biochemical, small-molecule microarray, 635/667 nm fluorescence (AID 1153);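 further: score merges spot fluorescence with signal-to-noise ratio from the scanned slide images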
# Settings: higher = more signal
row,SMILES,composite z-score
1,CC(C)=CCCC(C)=CCON=C1C[C@@H](O)[C@@H](O)[C@@H]2[C@@H]3C(=O)N([C@@H](C)c4ccccc4)C(=O)[C@@H]3CC[C@H]12,-0.0603
2,C[C@@H]1CC[C@H]2C(=O)NC[C@@H](O)CN2[C@H]1c1ccc(Br)cc1,-0.426 and -0.017
3,COc1ccc(O[C@H]2C=C[C@@H](c3ccccc3)O[C@@H]2COC(=O)CCC(C)=NO[C@H](C)c2cn([C@H](CO)Cc3ccccc3)nn2)cc1,0.273 and -0.553
4,C=CCN(CCCC)C(=O)C(c1cccs1)N(C(=O)/C=C\C(=O)O)c1c(Cl)cccc1CO (stereo unspecified),-0.148 and -0.0099
5,CC(CO)N1C(=O)[C@@H]2C3C(=O)OCCC=C[C@H]3OC23C=CCN(c2ccc(Cl)cc2)C(=O)[C@@H]13 (stereo partly specified),-0.142 and 0.422
6,C=CCN(C(=O)C(c1cccs1)N(CCOCCO)C(=O)/C=C\C(=O)O)C(C)(C)C (stereo unspecified),-0.371 and -0.355
7,C=C[C@H](OC)[C@@H](O)c1ccc(O)c(F)c1,-0.266 and -0.148
8,CC(CO)N1C(=O)[C@@H]2C3C(=O)OCCC=C[C@H]3OC23C=CCN(C(C)(C)C)C(=O)[C@@H]13 (stereo partly specified),-0.224 and 0.227

# Experiment: PSAC antagonists in infected red cells, primary screen, cell-based, P. falciparum Indochina, OD700, 1 h (AID 1154)
# Settings: P. falciparum Indochina infected RBC osmotic lysis, higher = more signal, called active from +8 up or from −8 down
row,SMILES,z-score
1,COC(=O)C1=C(C)N(Cc2ccccc2)[C@]23O[C@](C(=O)OC)(C(=O)N2[C@@H]1c1ccccc1)[C@@H](C(=O)OC)[C@H]3C(=O)OC,0.295 (inactive) and 0.114 (inactive)
2,CO[C@@H]1COC(=O)CC=C[C@H](C)COC(=O)[C@H](C)NC(=O)CC=C[C@H]1C,-0.0875 (inactive)
3,COC(=O)C1=C(C)N(Cc2ccccc2)C2=C(C(C)=O)[C@H](c3ccccc3)[C@@](O)(C(=O)OC)C(=O)N2[C@@H]1c1ccccc1,1.65 (inactive) and 0.383 (inactive)
4,C[N+](C)(C)CCCCNC(=O)[C@H]1C[C@H]2C(=O)N[C@@H](CCCC[N+](C)(C)C)C(=O)N2[C@H]1c1cccc(OCCO)c1,1.37 (inactive) and 2.16 (inactive)
5,CCOC(=O)NN=C1C[C@@H](O)[C@@H](O)[C@@H]2[C@@H]3C(=O)N(Cc4ccc5c(c4)OCO5)C(=O)[C@@H]3CC[C@@H]12,6.5 (inactive)
6,C[N+](C)(C)CCCCNC(=O)[C@H]1C[C@H]2C(=O)N[C@@H](CCCC[N+](C)(C)C)C(=O)N2[C@H]1c1ccc(O)cc1,-0.373 (inactive) and 0.369 (inactive)
7,O=c1n(-c2ccccc2)c(=O)n2n1CC[C@@H]1C(=NOC[C@@H](O)COCc3ccco3)[C@H]3O[C@H]3[C@@H](O)[C@@H]12,1.17 (inactive) and 0.288 (inactive)
8,C=C[C@@H](C)[C@H](O)c1ccc(O)c2ccccc12,1.57 (inactive) and 1.31 (inactive)
9,COC(=O)C1=C(C)N(Cc2ccccc2)C2=C(C(C)=O)C[C@@](O)(C(=O)OC)C(=O)N2[C@@H]1c1ccccc1,0.0793 (inactive) and -0.0501 (inactive)
10,CCC[C@@H]1C[C@@]1(CCC)[C@@H](NC(=O)c1ccc(-c2ccccc2)cc1)c1cccc(Cl)c1,2.33 (inactive) and 6.65 (inactive)
11,C=CCN(CCCC)C(=O)C1N(CCOCCO)C(=O)C2C(C(=O)O)C3C=CC21O3 (stereo unspecified),0.461 (inactive) and -0.326 (inactive)
12,C=CCN(Cc1ccccc1)C(=O)C1N(CCOCCO)C(=O)C2C(C(=O)O)C3C=CC21O3 (stereo unspecified),-0.451 (inactive) and 0.417 (inactive)
13,C=CC[C@@H](O)c1ccc(O)c2ccccc12,0.964 (inactive) and 0.883 (inactive)
14,CO[C@@H]1C=CCC(=O)N2CCC[C@H]2C(=O)OC[C@H](C)C(=O)OC[C@H]1C,-0.393 (inactive)
15,CN1C(=O)C2CC=C([C@H]3Oc4ccccc4S(=O)(=O)N4CCC[C@@H]34)CC2C1=O (stereo partly specified),0.35 (inactive) and 0.829 (inactive)
16,CCOC(=O)c1ccc(NC(=O)O[C@H]2[C@H](OC(=O)Nc3ccccc3)[C@@H](OC(=O)Nc3ccccc3)[C@@H](OC)O[C@@H]2CO)cc1,5.55 (inactive) and 14.7 (active)
17,C=CCN(Cc1ccccc1)C(=O)C(c1cccs1)N(C(=O)/C=C\C(=O)O)c1c(Cl)cccc1CO (stereo unspecified),-0.152 (inactive) and -0.0214 (inactive)
18,CC(CO)N1C(=O)[C@@H]2C3C(=O)OCCC=C[C@H]3OC23C=CCN(CCN2CCOCC2)C(=O)[C@@H]13 (stereo partly specified),0.0695 (inactive) and 6.53 (inactive)
